Source: PubChem BioAssay (Broad Institute)
NSD2 HMT inh – inhibitors of human histone methyltransferase NSD2. O96028. 0.54% of 310,000 active. NSD2 peptide methylation, AlphaScreen, 120 min. inhibition, % at 12.5 µM; in the data active = inhibition above about 50%
CDK5 p35 inh – inhibitors of human CDK5/p35 kinase. Q00535+Q15078. Recombinant CDK5/p35, ADP-Glo luminescence, 60 min. inhibition, % at 10 µM. 0.01% of 330,000 active;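 active = highest replicate inhibition of at least 50% and at least 75% of replicates reaching 50%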;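 also: plate controls were DMSO neutral control for no effect and GW8510 at 10 µM for full effect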
ALR inh – inhibitors of human sulfhydryl oxidase ALR. P55789. purified ALR, DTT oxidation, H2O2 HRP-luminol luminescence. inhibition, % (no concentration beside the values). 3.8% of 290,000 active. AID 485317;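 active = mean replicate inhibition above about 79%, with every replicate also reaching it, limit read from the data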
N-glyco inh – N-linked glycosylation inhibition; D54 ERlucT glycosylation luciferase reporter, 24 h; percent of 100 nM tunicamycin response; reporter increase, % at 12.5 µM; 0.23% of 360,000 active;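 active = mean luciferase reporter signal, scaled so untreated is 0 and the glycosylation-blocking control 100, at or above a set limit in every replicate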;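 also: luciferase carries N-glycosylation sites so blocking glycosylation raises the light; 0% = median of neutral control wells and 100% = median of 100 nM tunicamycin wells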
Casp6 inh – blocks human caspase-6 cleavage activity. inhibition, % at 12.5 µM. AID 686996. P55212. 0.53% of 350,000 active. purified caspase-6, Z-VEID-R110 cleavage fluorescence;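 active = mean inhibition across replicates at least about 35%, with every replicate also reaching that limit, limit read from the data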;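 also: 0% = median of neutral control wells and 100% = no fluorescence left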
SUMO Mot1 rescue – blocks SUMOylation pathway, rescuing yeast Mot1-301 growth; growth rescue, % at 18.8 µM; S. cerevisiae Mot1-301 growth rescue, ATP luminescence, 38.5C; percent above DMSO median, 100 means doubled; 1% of 320,000 active;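 active = every valid replicate shows activation above 250% relative to neutral control wells; inactive = the rest, any valid replicate at or below 250%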;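 also: OY570 slx delta 5 strain wells were the positive control but not used for scaling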
Yeast Mot1 SUMO – inhibits SUMO pathway, affecting Mot1-301 yeast growth; shares compounds with SUMO Mot1 rescue; S. cerevisiae Mot1-301 galactose growth, ATP luminescence, 24 h; -100 = growth of slx-deleted rescue strain; growth activity, percent, % at 42 µM; 2,300 tested, under 10 active;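 active = Signal drops as the depositor expects, and the fitted half-maximal dose is no more than ten times the top valid tested dose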;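 also: more negative values mean stronger growth rescue toward the control strain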
* = called active by the depositor; x = no result shown; + = active, no number. The list is not random: actives were taken first. Their share in the collection is about 3.9%.

SMILES | NSD2 HMT inh | CDK5 p35 inh | ALR inh | N-glyco inh | Casp6 inh | SUMO Mot1 rescue | Yeast Mot1 SUMO
COc1ccc(NS(=O)(=O)c2cccc(C(=O)NCCCn3ccnc3)c2)cc1 | 0 | 3 | x | 0 | -2 | 452* | 0
Cc1[nH]c2ccccc2c1SCCN | x | 1 | 10 | -1 | 0 | -7 | x
CC(NC(=O)c1cnc2n(c1=O)CCS2)c1ccccc1 (configuration not stated) | x | -1 | -10 | -1 | x | 994* | 0
CCOC(=O)CN(C(=O)COc1nc(-c2ccccc2)cc(C)c1C#N)c1ccc(C)cc1 | -2 | 2 | -4 | -2 | 0 | 2 | x
COc1ccccc1C1NC(=O)CS1 (configuration not stated) | 0 | 3 | x | 2 | x | 360* | 0
CC(=O)NC(=S)Nc1ccc(NC(=S)NC(=O)c2cccs2)cc1 | -1 | -1 | -4 | -2 | 5 | -15 | x
Cc1cccc(N2CCN(C(=O)c3ccccn3)CC2C)c1 (configuration not stated) | -1 | 0 | 67 | 1 | -2 | 101 | x
CC=Cc1ccc2n(c1=O)C[C@H]1[C@H](CO)[C@@H](C(=O)N3CCc4ccccc4C3)N(C(=O)C3CC3)[C@@H]21 (mixture of isomers) | x | x | x | x | 2 | x | x
CC(C)NC(=O)Nc1ccc2c(c1)C(=O)N([C@@H](C)CO)C[C@@H](C)[C@H](CN(C)C(=O)Nc1ccc3c(c1)OCO3)OCCCC[C@@H](C)O2 | x | x | x | x | -2 | x | x
O=C(C[C@@H]1C=C[C@@H](NC(=O)Nc2ccc3c(c2)OCO3)[C@@H](CO)O1)NCc1ccc(F)cc1 | x | x | x | x | -6 | x | x
Cc1cccc(OCCCC(=O)Nc2ccc(Br)cc2)c1 | 12 | 1 | -4 | -1 | x | 36 | x
Cc1ccc(SC[C@H](C)CN2CC[C@H](C)CCC2=O)cc1 | x | 1 | -2 | -3 | 0 | 460* | 0
O=C(COC(=O)/C=C/c1ccco1)Nc1ncc(C(F)(F)F)cc1Cl | 15 | 1 | 23 | 2 | 53* | 588* | 0
CCCOc1ccc(C(=O)NCc2ccco2)cc1 | 2 | 1 | -1 | 2 | x | 685* | 0
CC(OC(=O)c1cnccn1)C(=O)c1ccccc1 (configuration not stated) | 0 | 0 | -6 | 1 | -4 | 433* | 0
COc1cccc(NC(=O)N(C)C[C@@H]2OCc3ccccc3-c3c(n(C)c4ccccc34)C(=O)N([C@@H](C)CO)C[C@@H]2C)c1 | x | x | x | x | 0 | x | x
C[C@@H]1CN([C@H](C)CO)C(=O)c2cc(N(C)C)ccc2O[C@H]1CN(C)Cc1ccncc1 | x | x | x | x | -3 | x | x
CCCNC(=O)[C@H]1[C@H](CO)[C@H]2Cn3c(cccc3=O)[C@H]2N1CC1CCCC1 | x | x | x | x | 2 | x | x
N#Cc1c(Nc2ccccc2)c(C=O)c[nH]c1=O | 9 | 1 | -3 | 0 | 0 | -30 | x
C=CCNC(=O)NC(=O)COC(=O)/C(C#N)=C/c1cc(C)n(CC(C)C)c1C | 1 | 3 | 12 | 3 | x | + | 1
O=C(/C=C/NNC(=O)c1ccc(Br)cc1)c1ccccc1 | -2 | 1 | 0 | -1 | x | 399* | 1
O=C(NN1C(=O)/C(=C/C=C/c2ccccc2)SC1=S)c1ccncc1 | 6 | 0 | 64 | 2 | 17 | 6 | x
COc1cccc(NC(=O)CN(C)C(=O)c2ccccc2OCc2c(C)noc2C)c1 | 1 | 0 | -1 | 1 | 3 | + | 1
O=C(CN1C(=O)NC2(CCCCC2)C1=O)Nc1cccc(S(=O)(=O)N2CCCC2)c1 | 0 | 0 | x | 4 | 5 | 40 | x
CN(c1ccccc1C(=O)N1CCN(Cc2ccc3c(c2)OCO3)CC1)S(C)(=O)=O | -4 | 1 | 0 | 1 | -3 | + | 0
SMILES | NSD2 HMT inh | CDK5 p35 inh | ALR inh | N-glyco inh | Casp6 inh | SUMO Mot1 rescue | Yeast Mot1 SUMO
N#CC1=C(N)Oc2c(ccc3ccccc23)C1c1cccs1 (configuration not stated) | x | x | -22 | x | x | 508* | 1
CCc1ccc(-n2c(Cc3ccccc3)n[nH]c2=S)cc1 | x | 2 | 12 | 1 | 4 | 889* | 2
Cc1cc(OCC(=O)NC(C)(C)C)ccc1Cl | -2 | -2 | -7 | 0 | -2 | -3 | x
CC1CCCCC1N=CC1=C(O)CC(C)(C)CC1=O (configuration not stated) | -2 | -1 | -1 | 0 | x | 385* | 0
Cc1cccc(N=C2C(=O)Nc3c(Cl)cccc32)c1 | 3 | 0 | -3 | 1 | 1 | 562* | 0
Cc1ccc(NC2c3ncccc3C(=O)N2C2CCCCC2)cc1C (configuration not stated) | -1 | -4 | 92* | 1 | x | 395* | -1
COc1ccc(C(=O)N/C(=C\c2cc(OC)c(OC)cc2[N+](=O)[O-])C(=O)NCCO)cc1 | 1 | 0 | x | -1 | 2 | 993* | 0
C[C@H]1O[C@H]1P(=O)(O)O | x | 1 | x | 2 | 2 | 975* | 1
O=C(Cc1ccc(Cl)cc1)NC(=S)Nc1ccccc1N1CCOCC1 | -2 | 1 | 0 | -3 | x | 815* | 0
CCOC(=O)Cn1c(C)c(Br)c(=O)c2cccc(C)c21 | 2 | 0 | -5 | 2 | x | + | 0
O=C(Nc1ccccc1)N1CC(=O)N2[C@H](CO)[C@@H](c3ccc(C#CC4CCCC4)cc3)[C@@H]2C1 | x | x | x | x | 1 | x | x
O=C(CCC(=O)OCC(=O)c1ccc(Br)cc1)Nc1cccc2cccnc12 | -1 | -1 | -11 | 0 | x | 429* | 0
O=C(COc1ncnc2ccccc12)Nc1ccc(Cl)c(S(=O)(=O)N2CCOCC2)c1 | -3 | -1 | -8 | -3 | 0 | 384* | 0
COC(=O)c1[nH]c2ccc(C)cc2c1NC(=O)CN1CCc2cc(OC)c(OC)cc2C1 | 2 | -2 | -2 | 0 | x | 0 | x
CCC1=Nc2cc(C(=O)NCc3ccco3)ccc2Sc2ccccc21 | 2 | -1 | 2 | 11 | x | 397* | 1
CCOC(=O)c1ccc(NC(=O)c2nc[nH]c2C(=O)N2CCc3ccccc3C2)cc1 | x | 1 | -4 | -2 | -1 | 371* | 0
COc1nc(OC)nc(N2CCC(C(=O)NC3CCCCCC3)CC2)n1 | 0 | -2 | 3 | -1 | x | 382* | 1
COc1cc(SC)ccc1C(=O)Nc1c(C)cccc1C | -4 | 1 | x | 1 | -4 | 233 | x
CC/C(=N\NC(=O)c1nnn(-c2nonc2N)c1-c1cccs1)c1ccccc1 | -11 | 0 | 4 | 1 | 0 | 371* | 1
C[C@@H]1CN([C@@H](C)CO)C(=O)c2cc(NC(=O)CCCN(C)C)ccc2O[C@@H](C)CCCCO[C@@H]1CN(C)S(=O)(=O)c1ccccc1 | x | x | x | x | -2 | x | x
